Most compounds without a hit are left out; they make up all but 3% or so of the library.
SARS PLP yeast – blocks SARS-CoV papain-like protease in a yeast assay; S. cerevisiae expressing SARS-CoV PLpro, growth rescue; Potency, µM (highest dose often 32.9 µM), most hits filed as activators; actives 0.19% (n = 330,000); calls by dose curve; note: nearly all actives have a fitted effect of over 55% in size
Sm TGR inh – inhibitors of Schistosoma mansoni thioredoxin glutathione reductase. AID 485364. actives 3% (n = 360,000). Q962Y6. Potency, µM (doses to about 114 µM), most hits filed as inhibitors. purified TGR, DTNB reduction, TNB absorbance 405 nm; active = well fitted inhibition curve with a large enough effect; inconclusive = small, poorly fitted or top-dose-only effect; inactive = no such curve, though single readings can be large or run the other way; note: nearly all actives have a fitted effect of over 60% in size
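First, TGR (20 nM dispensed) and NADPH were mixed with compound. Second, a 15 min room-temperature incubation followed. Third, further NADPH and then DTNB were added to start the reaction. Finally, TNB absorbance was monitored kinetically.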
Large screens that a line does not name were inactive.

Cc1ccc(C(=O)NC(=S)Nc2cccnc2Cl)cc1	Sm TGR inh 16µM
Cc1oc(-c2ccc(Cl)cc2)nc1CS(=O)CC(=O)NC1CC1 (centres undefined)	Sm TGR inh 16µM
COc1ccc(/C=C/C(=O)c2ccc([N+](=O)[O-])o2)cc1	Sm TGR inh inconclusive
COc1cc(NC(=O)Cn2c(=O)n(C(C)C)c(=O)c3oc4ccccc4c32)cc(OC)c1	none (no result: SARS PLP yeast)
CCC1CCc2nc3sc(C(=O)Nc4cccc(F)c4)c(N)c3cc2C1 (centres undefined)	none (no result: SARS PLP yeast)
c1coc(-c2nc3nc4ccccc4nc3n2CC2CCCO2)c1 (centres undefined)	Sm TGR inh 50µM
COC(=O)c1ccc(CN2CCN(Cc3ccc(C(=O)OC)o3)CC2)o1	Sm TGR inh 35.5µM
O=C(CCN1C(=O)C2CCCCC2C1=O)N1CCN(S(=O)(=O)c2cccc(F)c2)CC1 (centres undefined)	Sm TGR inh 56µM
Cc1ccc(C)c(N2CCN(S(=O)(=O)c3ccc(-c4cnc(C5CC5)o4)cc3)CC2)c1	none (no result: SARS PLP yeast)
Cc1cc(O)c(C(c2ccc(F)cc2)N2CCCCC2)c(=O)n1Cc1ccco1 (centres undefined)	Sm TGR inh 20µM (no result: SARS PLP yeast)
CCn1c(SCC(=O)c2cccs2)nnc1-c1cccs1	none
COC(=O)c1c(C)oc2ccc(N(C(C)=O)S(=O)(=O)c3ccccc3)cc12	none
Cn1c(Br)nc2c1c(=O)n(CC(O)COc1ccccc1)c(=O)n2C (centres undefined)	Sm TGR inh 50µM
CC(=O)/C=C/n1c(=S)oc2ccccc21	Sm TGR inh 2.51µM
COCCNC(=O)CSc1nc(-c2ccc(C)cc2)nc2c1c(=O)n(C)c(=O)n2C	none (no result: SARS PLP yeast)
NC(=O)c1cccc(C[C@H](C(=O)O)N2C(=O)c3ccc(C(=O)O)cc3C2=O)c1	none
CN(C)c1cccc2c1c(NS(=O)(=O)c1cn(C)cn1)nn2C	Sm TGR inh 50µM
Cc1ccc(NC(=O)C(=O)NCC(c2ccc3c(c2)OCO3)N2CCOCC2)c(C)c1 (centres undefined)	none (no result: SARS PLP yeast)
Cc1[nH]c2ccccc2c1C(c1ccncc1)N1CCC(C)CC1 (centres undefined)	Sm TGR inh 2.51µM
NC(=O)C1CCN(C(=O)Cn2c(-c3cccs3)cc3ccccc32)CC1	none (no result: SARS PLP yeast)
CC(C)(C)n1nnnc1C(c1ccc(Cl)cc1)N1CCCc2ccccc21 (centres undefined)	none
COCCN1CCn2c(nc3cc(NC(C)=O)ccc32)C1	Sm TGR inh 14µM
CCOC(=O)c1cc(C)n(CCc2ccccc2)c1C	none
CCOc1ccccc1-n1cc2c(c1-c1ccc(OC)cc1)c(=O)n(C)c(=O)n2C	none (no result: SARS PLP yeast)
CCOc1ccc(-c2nnc(SCC(=O)NCCc3ccccc3)nc2-c2ccc(OCC)cc2)cc1	none (no result: SARS PLP yeast)
COc1ccccc1CNC(=O)CN1C(=O)CSc2c1c(C)nn2-c1ccccc1	none (no result: SARS PLP yeast)
CC(=O)c1cccc(NC(=O)Nc2nnc(N3CCCC3)s2)c1	none (no result: SARS PLP yeast)
O=c1ccc2[n+]([O-])c3ccc(O)cc3oc-2c1	Sm TGR inh 2.24µM
O=C(Cn1cc(SCc2cccc(F)c2)c2ccccc21)N1CCCC1	none (no result: SARS PLP yeast)
O=C(NC1(C(F)(F)F)NC(=O)N(CCc2ccccc2)C1=O)c1ccccc1Cl (centres undefined)	none (no result: SARS PLP yeast)
COC(=O)CN1C(=O)[C@H]2[C@@H](c3ccc(C)o3)N3C(=O)CN(Cc4ccccn4)C(=O)[C@@]3(C)[C@H]2C1=O	Sm TGR inh 25µM
Cc1cc(N2CCN(c3cccc(C)c3C)CC2)n2cnnc2n1	none (no result: SARS PLP yeast)
CCSc1ncnc2sc3c(c12)CCC3	none
Cc1ccc(C)c(NS(=O)(=O)c2c(C)ccc3nsnc23)c1	none
CC(=O)Nc1ccc(NC(=O)c2oc3c(c2C)-c2nn(Cc4ccccc4Cl)cc2CC3)cc1	none (no result: SARS PLP yeast)
Cc1nc2ncnn2c(C)c1CCC(=O)NCc1ccccc1Cl	none (no result: SARS PLP yeast)
COc1cc(OC)cc(C(=O)Nc2cccc(-c3cn4ccsc4n3)c2)c1	none (no result: SARS PLP yeast)
COc1ccc(-c2noc(CSc3nnc(-c4ccncc4)n3-c3ccc(OC)cc3)n2)cc1	none (no result: SARS PLP yeast)
COc1ccc(/C=N/c2oc(C)c(C)c2C#N)c(OC)c1	Sm TGR inh 50µM
C(C#CCCCCCCCCC[n+]1ccccc1)#CCCCCCCCCC[n+]1ccccc1	Sm TGR inh 40µM (no result: SARS PLP yeast)
COc1cc(NC(=O)c2ccc(C(=O)Nc3cc(OC)c(Cl)cc3OC)cc2)c(OC)cc1Cl	none (no result: SARS PLP yeast)
CCOc1ccc(/C=C/c2nc(C#N)c(NCc3ccc(OC)cc3)o2)cc1	none (no result: SARS PLP yeast)
CCc1ccccc1N1C(=O)/C(=C/c2ccc(N3CCN(C)CC3)o2)C(=O)NC1=S	none
COc1cc(Nc2nc3c(S(=O)(=O)c4ccccc4)nnn3c3ccc(Cl)cc23)cc(OC)c1	none (no result: SARS PLP yeast)
CC(=O)NNC(=S)NCCc1ccccc1	none
O=C(CC(SCc1ccco1)c1ccc(O)cc1)c1cccs1 (centres undefined)	Sm TGR inh 28.2µM
Cc1ccc(Cn2ncc(Cl)c(Cl)c2=O)cc1	Sm TGR inh 3.55µM

Source: PubChem
